# Rv3671c protease = Rv3671c serine protease inhibitors, primary screen, biochemical, fluorescence polarization, M. tuberculosis H37Rv | inhibition, % at 5.96 µM | 320,000 tested, 0.048% active; in the data active = inhibition above about 38%;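 note: extracellular domain of Rv3671c used as enzyme; 0% = enzyme with DMSO and 100% = no enzyme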
# Target sequence (P9WHR9 whole entry, looked up, the tested form may be a part): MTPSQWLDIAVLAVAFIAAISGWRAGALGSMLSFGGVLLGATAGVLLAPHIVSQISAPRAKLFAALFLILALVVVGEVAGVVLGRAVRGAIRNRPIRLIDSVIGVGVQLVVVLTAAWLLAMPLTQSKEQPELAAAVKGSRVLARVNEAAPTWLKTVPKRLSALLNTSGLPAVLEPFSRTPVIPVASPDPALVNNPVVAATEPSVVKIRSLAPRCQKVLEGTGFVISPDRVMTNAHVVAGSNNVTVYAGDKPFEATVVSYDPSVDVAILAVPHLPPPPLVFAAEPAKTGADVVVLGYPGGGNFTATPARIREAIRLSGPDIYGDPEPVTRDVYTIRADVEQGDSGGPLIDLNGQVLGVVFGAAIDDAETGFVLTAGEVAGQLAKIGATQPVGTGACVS
# FadD28 FP inh = inhibitors of FadD28 bisubstrate probe binding, primary screen, biochemical, fluorescence polarization, single point; AID 588549, 2011; 360,000 tested, 0.22% active; inhibition, % at 12.5 µM; Mycobacterium tuberculosis FadD28 fatty-acid-AMP ligase; in the data active = inhibition above about 8.5%, passing the limit was not always enough
# BioA inh = M. tuberculosis BioA enzyme inhibitors, primary screen, biochemical, plate reader, single point, HTS; inhibition, % at 9.99 µM; 7,8-diaminopelargonic acid synthase BioA (Mycobacterium tuberculosis); purified M. tuberculosis BioA enzyme; 360,000 tested, 0.096% active; in the data active = inhibition above about 40%
# GDH-TPI inh = GDH-TPI coupling enzyme inhibitors, primary screen, artefact control for M. tuberculosis FBA inhibitor project, biochemical, absorbance, full deck | GDH-TPI coupled enzyme counterscreen, NADH absorbance | inhibition, % at 4.8 µM | 360,000 tested, 1.2% active; in the data active = inhibition above about 30%;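 note: 0% = DMSO wells and 100% = wells lacking the enzyme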
# FBA Mtb inh = Mtb FBA enzyme inhibitors, primary screen, biochemical, fluorescence, strain H37Rv. Fructose-bisphosphate aldolase (Mycobacterium tuberculosis (strain ATCC 25618 / H37Rv)), …. purified M. tuberculosis FBA, fluorescence read-out. inhibition, % at 1 µM. 360,000 tested, 2.3% active; in the data active = inhibition above about 27%;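 note: 0% = vehicle and 100% = reference inhibitor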
# An asterisk follows results filed as active; . = no result shown; + = active, no number; ! = a repeat was not active. An excerpt weighted towards active compounds, which were near 3% of everything screened.
SMILES,Rv3671c protease,FadD28 FP inh,BioA inh,GDH-TPI inh,FBA Mtb inh
C[C@H](NC(=O)C[C@H]1C=C[C@@H](NC(=O)C2CCC2)[C@H](CO)O1)c1ccccc1,.,.,0,.,.
CC(=O)Oc1ccccc1/C=C/c1ccc2ccccc2[n+]1C,2,0,2,31*,2
CS(=O)(=O)c1ccc(-c2cn3cc(C(=O)O)ccc3n2)cc1,-1,-3,0,3,114*
COc1cc2cc(C(=O)NCCc3ccccc3)[nH]c2cc1OC,.,0,-3,3,160*
O=C(NCc1ccccc1)Nc1cccn(Cc2ccc(F)cc2)c1=O,-2,-4,.,-7,14
Cc1ccc(S(=O)(=O)Oc2ccc(C)cc2/C=N/N=C2\NC(=O)C(C)S2)cc1 (stereo unspecified),-1,-4,0,38*,-1
COc1cc(/C=N/Nc2ccccc2[N+](=O)[O-])cc(OC)c1O,9,-3,.,27,-13
c1ccc2nc3ccccc3nc2c1,2,1,-1,4,4
COc1ccc(OC)c(C=NNC(=O)c2ccccc2NS(=O)(=O)c2cccs2)c1,0,-1,-1,31*,13
CCCCc1cc(=O)oc2c(CN(C)C)c(O)ccc12,3,0,0,28,.
Cc1ccc(OCC(=O)Nc2ccc(C(=O)Nc3ccccc3C(=O)O)cc2)cc1C,.,-2,0,6,1
CCc1cc(=O)oc2c3c(cc(OCC(=O)NCc4ccco4)c12)OC(C)(C)CC3,-7,0,4,23,154*
CCOc1ccc2[nH]c(=O)c(=O)[nH]c2c1,3,-1,-1,35*,3
CN(CCO)c1ccc(C=NNc2ccc([N+](=O)[O-])cc2S(=O)(=O)Nc2ccccc2C(=O)O)cc1,9,32*,12,33*,-19
O=C(N/N=C/c1ccc([N+](=O)[O-])o1)c1cc(-c2ccncc2)nc2ccccc12,-1,-2,0,40*,1
CCOc1cc(/C=C2/N=C(c3ccc4c(c3)OCO4)OC2=O)ccc1OC(C)=O,5,-1,-1,7,-2
O=C(COc1ccccc1F)c1ccc(O)cc1O,-13,-1,-3,50*,-2
O=C(Nc1ccc2c(c1)C(=O)N(c1ccccc1)C2=O)c1cccs1,-8,-3,.,-1,0
CCN1CCN(Cc2ccc(NC(=O)c3ccc(C)c(NC(=O)C(=O)c4c[nH]c5ccccc45)c3)cc2C(F)(F)F)CC1,-74,55*!,0,5,0
COc1ccc(NS(=O)(=O)c2ccc3oc(=O)c4[nH]c(=O)c(=O)n(C)c4c3c2)cc1,-1,3,0,34*,3
C[C@H]1CN([C@@H](C)CO)C(=O)c2cc(NC(=O)CCN3CCOCC3)ccc2O[C@H]1CN(C)C,.,.,-2,.,.
C[C@@H]1CN([C@@H](C)CO)S(=O)(=O)c2ccc(C3=CCCCC3)cc2O[C@H]1CN(C)C(=O)Cc1cccnc1,.,.,4,.,.
CC(=O)C1=C(O)C(=O)N(c2ccc(S(=O)(=O)Nc3nccs3)cc2)C1c1ccc(F)cc1 (stereo unspecified),7,-1,0,32*,-2
CCCCNc1c(-c2ccc(SC3CCCCC3)cc2)nc2ccccn12,19,-2,0,20,50*
CN1CC=C2C(C#N)=C(N)C(C#N)(C#N)[C@H](c3cccs3)[C@H]2C1,-2,0,-17,13,9
SMILES,Rv3671c protease,FadD28 FP inh,BioA inh,GDH-TPI inh,FBA Mtb inh
CC(=O)N(C)C[C@H]1[C@H](c2ccc(-c3ccccc3)cc2)[C@@H](CO)N1C(=O)C1CC1,.,.,1,.,.
O=C(C[C@H]1CC[C@H]2[C@@H](COC[C@@H](O)CN2C(=O)c2ccccc2)O1)NCc1cccc(F)c1,.,.,-1,.,.
CN1CCN(C(=O)C[C@H]2C[C@H]3c4cc(NC(=O)CC5CC5)ccc4O[C@H]3[C@H](CO)O2)CC1,.,.,-3,.,.
C[C@@H]1CN([C@H](C)CO)S(=O)(=O)c2ccc(-c3cccnc3)cc2O[C@@H]1CN(C)C(=O)CN(C)C,.,.,-1,.,.
Cc1nc2ccc(NC(=O)c3ccco3)cc2nc1C,-2,1,.,2,6
C[C@H]1CN([C@@H](C)CO)C(=O)c2cccc(NC(=O)C3CCCCC3)c2O[C@@H]1CN(C)Cc1ccccc1,.,.,0,.,.
Cc1noc(C)c1NC(=O)N(C)C[C@@H]1Oc2ccc(NC(=O)c3ccncc3)cc2CC(=O)N([C@H](C)CO)C[C@@H]1C,.,.,-2,.,.
O=C(O)c1ccc(Nc2nc(-c3cc4ccccc4oc3=O)cs2)cc1O,.,30*,.,18,11
Cc1sc(NC(=O)c2ccco2)c(C(c2cccnc2)N2CCCC2)c1C (stereo unspecified),8,0,0,31*,1
CCOc1ccc(C2Nc3ccccc3NC3=C2C(=O)CC(C)(C)C3)cc1OC (stereo unspecified),-6,-1,-2,10,-2
O=C(N/N=C/c1c(O)n(CCC2=CCCCC2)c(=O)[nH]c1=O)c1ccccc1,18,-1,-1,34*,9
Cc1nc(N2CCC(C)CC2)c2c(C)c(C(=O)Nc3ccc4c(c3)OCCO4)sc2n1,-5,0,-1,11,0
CNC[C@@H]1Oc2c(NC(=O)C3CCOCC3)cccc2C(=O)N([C@@H](C)CO)C[C@@H]1C,.,.,-1,.,.
O=C(NCCCN1CCOCC1)c1cc2c(s1)CCCC2,-11,-1,.,6,2
COc1ccc2c(=O)c3ccccc3oc2c1,-1,-3,-2,12,6
CN(C)c1ccc(C=O)c(Oc2ccccc2)c1,.,-2,.,38*,-2
C[C@H]1CN([C@@H](C)CO)C(=O)Cc2cc(NS(=O)(=O)c3ccc(F)cc3)ccc2O[C@H]1CN(C)C(=O)Nc1ccc(F)cc1,.,.,-1,.,.
CCOC(=O)CC1C(=O)NCCN1C(=O)c1cc2c(=O)n3cccc(C)c3nc2s1 (stereo unspecified),5,0,3,12,162*
CC(C)C1Oc2cc3oc(=O)ccc3cc2C1=O (stereo unspecified),4,0,-1,16,115*
CCOC(=O)c1cc2c(ccc3ccccc32)oc1=O,-7,-5,.,7,+
Cc1ccc(S(=O)(=O)N[C@H](C(=O)Oc2ccc3c(C(F)(F)F)cc(=O)oc3c2)c2ccccc2)cc1,-1,1,-5,10,24
COc1ccc(/C=N/Nc2nc(=O)[nH]nc2C)cc1OC,7,0,.,48*,3
CN(C(=O)CN1C(=O)S/C(=C\c2ccc(Cl)cc2)C1=O)C1CCS(=O)(=O)C1 (stereo unspecified),1,0,-2,38*,5
Cc1cc(=O)oc2cc(OCC(=O)NC3(C#N)CCCCC3)c(Cl)cc12,.,-3,-1,15,22
Cc1c(C)c2ccc(OCC(=O)N3CC[C@@]4(O)CCCC[C@H]4C3)cc2oc1=O,1,-2,6,9,87*

# Source: PubChem (several laboratories)
